Compounds with a hit are over-represented: about 1.9% of the library has one in this group of screens.
Menin-MLL FL inh: displaces fluorescein MLL peptide from human menin; Fluorescence polarization, fluorescein-MLL peptide displacement from menin; FP activity change, % at 61.4 µM; 290,000 tested, under 10 active; AID 1766; active = well fitted curve in the direction sought with a large enough effect in the polarisation, not every such curve was filed as active; inconclusive = small, poorly fitted or top-dose-only effect, or effect the other way, or a change in a side signal; inactive = no such curve, though single readings can be large or run the other way; the % refers to the polarisation; note: % of control where 0% means no effect
ClpP mod: qHTS Assay for Activators of ClpP; ATP-dependent Clp protease proteolytic subunit (Bacillus subtilis (strain 168)), P80244; purified B. subtilis ClpP, FRET peptide cleavage, 20 min; Potency, µM (doses to about 57.5 µM), for inactives: at the top dose activity change, negative = active; 1.9% of 340,000 active; active = well fitted falling curve with a large enough effect; inconclusive = small, poorly fitted or top-dose-only effect; inactive = no such curve, though single readings can be large or run the other way; note: potency is the fitted concentration of half-maximal effect; the source files actives as falling curves though it sought activators and does not explain the sign; nearly all actives have a fitted effect of over 65% in size
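FRET quenching reversal measured ClpP activation: 10 microg/mL B. subtilis ClpP at pH 8 with the FRET-FV decapeptide, read at 430 nm after 320 nm excitation. The 20-min minus 0-min signal was scaled between DMSO/no-enzyme wells and ADEP (5.8 microM final).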
CXXC DNA block: blocks binding of human MLL CXXC domain to DNA. 0.037% of 290,000 active. Potency, µM (highest dose often 115 µM), for inactives: top-dose activity change, negative = inhibition, usual class: inhibitors. MLL-CXXC / FITC-HOXA9 DNA fluorescence polarization. Q03164; active = well fitted inhibition curve with a large enough effect in the polarisation, with a control signal flat, not every such curve was filed as active; inconclusive = small, poorly fitted or top-dose-only effect, or effect the other way, or a change in a side signal; inactive = no such curve, though single readings can be large or run the other way; the % refers to the polarisation; note: potency is the fitted concentration of half-maximal effect
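Purified MLL-CXXC (added from a 7 uM solution) was preincubated 5 min at ambient with pinned compounds in 50 mM Tris-HCl pH 7.5, 50 mM NaCl, 1 mM DTT, 0.05% BSA. Fluorescein-labeled HOX-A9 DNA (50 nM solution) followed, 30 min, then polarization read.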
Menin MLL FP TR: menin-MLL binding inhibition, Texas Red mutant peptide; Potency, µM (highest dose often 61.6 µM), for the others: top-dose FP activity change, negative = inhibition, most hits filed as inhibitors; O00255; Menin + Texas Red MLL mutant peptide, fluorescence polarization; 0.23% of 270,000 active; active = well fitted inhibition curve with a large enough effect in the polarisation, with a control signal flat, not every such curve was filed as active; inconclusive = small, poorly fitted or top-dose-only effect, or effect the other way, or a change in a side signal; inactive = no such curve, though single readings can be large or run the other way; the % refers to the polarisation; note: potency is the fitted concentration of half-maximal effect; % of control where 0% means no effect
Target sequence (O00255 whole entry, looked up): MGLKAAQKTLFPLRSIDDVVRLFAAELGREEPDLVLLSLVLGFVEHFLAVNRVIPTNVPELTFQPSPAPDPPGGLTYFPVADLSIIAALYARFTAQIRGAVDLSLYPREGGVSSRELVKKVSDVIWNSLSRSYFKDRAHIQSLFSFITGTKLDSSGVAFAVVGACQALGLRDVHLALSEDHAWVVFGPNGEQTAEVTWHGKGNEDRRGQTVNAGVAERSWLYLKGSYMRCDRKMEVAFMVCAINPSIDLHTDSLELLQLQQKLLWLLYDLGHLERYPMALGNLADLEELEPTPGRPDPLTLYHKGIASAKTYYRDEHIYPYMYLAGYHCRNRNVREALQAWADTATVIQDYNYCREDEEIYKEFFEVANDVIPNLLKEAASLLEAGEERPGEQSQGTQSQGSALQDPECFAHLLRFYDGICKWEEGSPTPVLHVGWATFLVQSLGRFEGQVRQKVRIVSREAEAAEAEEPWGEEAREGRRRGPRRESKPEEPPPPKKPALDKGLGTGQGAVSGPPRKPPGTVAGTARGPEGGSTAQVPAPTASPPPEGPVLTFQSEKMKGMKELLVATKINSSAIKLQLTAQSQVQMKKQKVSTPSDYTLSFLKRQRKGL
Epigenetic derep: regulators of epigenetic silencing causing reporter derepression in mouse cells. Potency, µM (highest dose often 53.9 µM), inactives show at the highest dose GFP activation, most hits filed as activators. murine LDR cells, GFP reporter derepression, 30 h. 0.2% of 280,000 active; active = well fitted activation curve with a large enough effect; inconclusive = small, poorly fitted or top-dose-only effect; note: potency is the fitted concentration of half-maximal effect; % of control where 0% means no effect; nearly all actives have a fitted effect of over 60% in size
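In this reporter-derepression format, murine cells bearing a silenced integrated CMV-GFP locus incubate with test compound (30 h, 37 C), then are washed and imaged; fluorescent objects of 20–120 um count as induced cells.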
PINK1 expr mod: PINK1 expression modulation; 0.2% of 410,000 active; Potency, µM (highest dose often 76.6 µM), without a hit: at the top dose activation (PINK1 increase), hits mostly activators; PINK1 immunofluorescence, high-content cytometry, 24 h; active = well fitted activation curve with a large enough effect; inconclusive = small, poorly fitted or top-dose-only effect; cell line not stated here; note: potency is the fitted concentration of half-maximal effect; % of control where 0% means no effect; nearly all actives have a fitted effect of over 65% in size
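Cells are seeded, rested 12 hours, then given compound at five concentrations or DMSO for 24 hours. After fixation, blocking and antibody staining, PINK1 amount and mitochondrial localization are scored; CCCP serves as control.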
* marks the source's active call; other numbers are inactive results; ? = inconclusive; · = not tested or not shown; ! = a repeat was not active; [ ] = remark or other dose.

SMILES	Menin-MLL FL inh	ClpP mod	CXXC DNA block	Menin MLL FP TR	Epigenetic derep	PINK1 expr mod
CCc1c(C)n2nc(C)cc2[nH]c1=O	-0.5	12.6µM*	5.5%	12.3%	-1.0%	2.8%
C=C(Cl)COc1ccc2c(CCCC)cc(=O)oc2c1	-0.9	28.2µM*	13.9%	·	-1.0%	0.5%
CCOc1ccc(-n2c(Cc3ccccc3)nnc2SCc2c(C)noc2C)cc1	0.9	2.82µM*	?	?	-2.3%	1.7%
COc1ccc(-c2ncccc2OC(=O)C23CC4CC(CC(C4)C2)C3)cc1	1.2	25.1µM*	12.6%	?	1.0%	?
Cc1ccc(S(=O)(=O)NC2(C(=O)O)CCCC2)cc1	·	35.5µM*	·	·	·	-3.1%
O=C(Nc1c(Cl)cc(Cl)cc1-c1nc2ccccc2s1)c1ccc(Br)o1	2.1	25.1µM*	18.5%	?	-1.0%	-1.5%[38.3 µM]
O=c1cc(-c2ccc([N+](=O)[O-])cc2)nc2cc(-c3ccc(F)cc3)[nH]n12	4.9	1.4%	-2.4%	?	0.0%	0.3%
CCOc1ccc2c3c(c(=O)oc2c1OCC)CCCC3	2.2	?	10.6%	-27.2%	-1.2%	-1.8%
CCN1CCN(CCNC(=O)CCCCCn2c(=O)[nH]c3cc(C(=O)OC)ccc3c2=O)CC1	8.6	?	-3.6%	21.0%	-2.2%	2.2%[38.3 µM]
Cc1nc(C(=O)N(Cc2cc3ccc(F)cc3nc2N2CCC(O)CC2)CC2CCCO2)cs1 (configuration not stated)	·	·	·	·	·	0.6%
O=C(CN1C(=O)C(=O)N(Cc2ccccc2)C1=O)Nc1cc(Cl)cc(Cl)c1	-1.5	·	1.6%	·	-1.4%	1.7%
Cc1ccc2nc(-c3ccc(C)c(NC(=O)CSc4ccc(Cl)cc4)c3)oc2c1	·	-12.5%	·	·	1.1%	-0.7%
Cc1cc(=O)[nH]c(SCc2nc3ncccn3c2Br)n1	6.7	28.2µM*	2.6%	14.7%	0.0%	2.5%[38.3 µM]
CCN(CC)c1ccc(N=Cc2ccc([N+](=O)[O-])o2)cc1	20.0	-0.9%	-6.7%	?	7.2%	9.5%
CC1=C(C(=O)N2CCOCC2)C(c2ccccc2F)C2=C(CCCC2=O)N1 (configuration not stated)	6.4	25.1µM*	-0.4%	0.6%	0.0%	-3.6%[38.3 µM]
COc1ccc(C2Nc3ccccc3C(=O)N2Cc2ccco2)cc1COc1ccccc1F (configuration not stated)	0.1	14.1µM*	8.7%	5.2%	0.8%	3.5%
Cc1ncc2c(c1CNC(=O)c1ccc3c(c1)OCO3)CCN(C(=O)C1Cc3ccccc3O1)C2 (configuration not stated)	·	·	·	·	·	-0.9%
CCN1c2ccccc2NC2C1C(C(C)=O)C(=O)N2c1ccc(Cl)cc1 (configuration not stated)	?	-1.2%	-0.8%	-22.2%	25.1µM*	5.2%[38.3 µM]
Cc1noc(C)c1COC(=O)CCCc1nc2ccccc2s1	4.2	-1.0%	6.0%	-26.8%	-1.0%	5.8%
COc1ccc2[nH]c3c(=O)n(CCCN4CCOCC4)cnc3c2c1	4.2	4.5%	3.5%	·	-1.6%	0.1%
COc1ccc2nc(SCC(=O)Nc3ccc(S(=O)(=O)N4CCCC4)cc3)c(C#N)cc2c1	12.9	-4.1%	27.6%	15.8µM*	-1.0%	13.1%[38.3 µM]
COCCNc1nc(NCC2CCCCC2)c2sc(-c3ccccc3)cc2n1	·	25.1µM*	·	·	·	2.8%
CCCCCC(=O)N/N=C/c1ccc(N(C)C)cc1	3.1	28.2µM*	4.7%	-8.0%	1.1%	0.1%
O=C(COC(=O)c1n[nH]c2ccccc12)Nc1ccc([N+](=O)[O-])cc1	-6.2	-17.5%	-2.9%	?	0.0%	-3.2%
Nc1ccc2c(c1)C/C(=C/c1ccco1)C2=O	?	14.1µM*	0.1%	?	-1.9%	2.5%
O=C(C[n+]1cc2ccccc2c2ccccc21)c1ccccc1	11.6	25.1µM*	-5.8%	·	5.0%	16.3%
COC(=O)Cn1c(=NC(=O)c2ccc(Cl)s2)sc2cc(F)ccc21	-0.3	28.2µM*	14.5%	5.4%	2.1%	4.4%
CCn1c2ccccc2c2cc(/C=N/n3cnnc3)ccc21	1.3	25.1µM*	4.0%	2.9%	0.0%	·
COc1cccc(C(=O)NCC2Cc3cccc(-c4nc(C)cnc4C)c3O2)c1OC (configuration not stated)	·	·	·	·	·	0.5%
CN(C)CC(C)(O)c1ccc2c(c1)CN(Cc1cccn1-c1cccnc1)CCO2 (configuration not stated)	·	·	·	·	·	-1.1%

Source: PubChem BioAssay (National Center for Advancing Translational Sciences (NCATS))
